This passage reports binding signal results from publication PMC7862700, “An all-to-all approach to the identification of sequence-specific readers for epigenetic DNA modifications on cytosine”.

Chain of HSF1 (Q00613 whole entry, the tested form may be a part): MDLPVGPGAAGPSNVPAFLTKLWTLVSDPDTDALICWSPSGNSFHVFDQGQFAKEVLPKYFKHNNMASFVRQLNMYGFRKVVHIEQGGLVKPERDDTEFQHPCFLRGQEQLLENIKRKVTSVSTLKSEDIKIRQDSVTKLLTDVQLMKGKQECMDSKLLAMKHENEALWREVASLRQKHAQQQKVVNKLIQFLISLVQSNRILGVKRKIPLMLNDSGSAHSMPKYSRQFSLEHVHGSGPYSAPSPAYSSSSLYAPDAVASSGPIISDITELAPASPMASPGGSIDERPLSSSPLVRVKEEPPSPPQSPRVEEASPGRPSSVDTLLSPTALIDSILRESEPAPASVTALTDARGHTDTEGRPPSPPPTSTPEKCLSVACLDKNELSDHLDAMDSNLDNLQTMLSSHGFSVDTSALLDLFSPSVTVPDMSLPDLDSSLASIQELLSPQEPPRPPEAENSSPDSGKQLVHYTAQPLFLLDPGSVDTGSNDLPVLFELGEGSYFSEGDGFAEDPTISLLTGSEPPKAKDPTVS

The first assay concerns the target HSF1 (Homo sapiens, UniProt Q00613 1-529). Kind of assay: DAPPL (digital affinity profiling via proximity ligation, sequencing); 10 mM Tris-HCl pH 7.5, 50 mM NaCl, 1 mM DTT, 4% glycerol, room temperature, 30 min; GST-TFs on glutathione beads, 16-mer random dsDNA library, 0.1% formaldehyde crosslink after washing; high values mean tight binding. To be noted: protein: recombinant; tags: N-terminal GST; chain copies: 3; dsDNA, one strand shown. Put shortly: (§1)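 Human transcription factors were made in yeast as GST fusions, captured on glutathione beads and barcoded with DNA. With a tag-only sample included, the pool was incubated with 200 nmole of a random double-stranded 16-mer DNA library in Tris/NaCl/DTT/glycerol buffer at room temperature for 30 min, then crosslinked with 0.1% formaldehyde after washing, ligated by proximity, amplified and sequenced. For binding signal, each hexamer's read frequency for a factor is divided by its frequency for the tag-only sample.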
As for CCTGAT, the binding signal was 1.32 fold enrichment (6-mer frequency, TF over GST control).

On to AATACC, for which the binding signal is 1.19 fold enrichment (6-mer frequency, TF over GST control).

Turning to ATTATA, the binding signal was 2.05 fold enrichment (6-mer frequency, TF over GST control).

GATCCT: the binding signal was 1.41 fold enrichment (6-mer frequency, TF over GST control).

ATCTGC: the binding signal is 1.44 fold enrichment (6-mer frequency, TF over GST control).

For ATACCT, the binding signal is 1.01 fold enrichment (6-mer frequency, TF over GST control).

Consider TGTTTC, for which the binding signal is 1.43 fold enrichment (6-mer frequency, TF over GST control).

Take TATGCT: the binding signal is 1.41 fold enrichment (6-mer frequency, TF over GST control).

As to TGGCTT, the binding signal is 1.38 fold enrichment (6-mer frequency, TF over GST control).

For CTGATT, the binding signal is 1.32 fold enrichment (6-mer frequency, TF over GST control).

Regarding ACTCCG, the binding signal is 1.16 fold enrichment (6-mer frequency, TF over GST control).

GTTGCT: the binding signal was 1.09 fold enrichment (6-mer frequency, TF over GST control).

TAATAC: the binding signal was 1.63 fold enrichment (6-mer frequency, TF over GST control).

Turning to TCTCAG, the binding signal is 1.4 fold enrichment (6-mer frequency, TF over GST control).

As for TAAAAT, the binding signal is 1.48 fold enrichment (6-mer frequency, TF over GST control).

In the case of TGCGCT, the binding signal was 1.07 fold enrichment (6-mer frequency, TF over GST control).

As to CCACTA, the binding signal is 1.08 fold enrichment (6-mer frequency, TF over GST control).

As to TTCGCT, the binding signal is 1.29 fold enrichment (6-mer frequency, TF over GST control).

CCGCAT: the binding signal was 1.13 fold enrichment (6-mer frequency, TF over GST control).

Take ATCTCG: the binding signal is 2.44 fold enrichment (6-mer frequency, TF over GST control).

The target in the next assay is T1, SPIC (Homo sapiens, UniProt Q8N5J4 1-248).
T1 sequence: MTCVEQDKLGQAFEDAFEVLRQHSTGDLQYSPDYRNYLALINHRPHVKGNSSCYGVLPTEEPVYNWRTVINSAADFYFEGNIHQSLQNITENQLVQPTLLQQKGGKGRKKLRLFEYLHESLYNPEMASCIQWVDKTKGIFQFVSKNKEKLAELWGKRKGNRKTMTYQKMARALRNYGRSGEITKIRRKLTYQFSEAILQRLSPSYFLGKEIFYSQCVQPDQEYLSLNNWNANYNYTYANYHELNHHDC
The description is as above. To be noted: protein: recombinant; tags: N-terminal GST; dsDNA, one strand shown. The method in brief: as §1
Consider ACGGAT, for which the binding signal was 1.38 fold enrichment (6-mer frequency, TF over GST control).

Consider ATCGCC, for which the binding signal is 1.31 fold enrichment (6-mer frequency, TF over GST control).

With TCTCGG, the binding signal was 1.1 fold enrichment (6-mer frequency, TF over GST control).

In the case of TCTTAT, the binding signal was 1.3 fold enrichment (6-mer frequency, TF over GST control).

In the case of CTACAT, the binding signal is 1.51 fold enrichment (6-mer frequency, TF over GST control).

In the case of TAGATG, the binding signal was 1.57 fold enrichment (6-mer frequency, TF over GST control).

As for TCCCCC, the binding signal was 1.44 fold enrichment (6-mer frequency, TF over GST control).

As for AAAATG, the binding signal was 1.32 fold enrichment (6-mer frequency, TF over GST control).

TCACTG: the binding signal was 1.24 fold enrichment (6-mer frequency, TF over GST control).

For GTTCTG, the binding signal was 1.1 fold enrichment (6-mer frequency, TF over GST control).

CCTTTC: the binding signal is 1.65 fold enrichment (6-mer frequency, TF over GST control).

In the case of CAATTA, the binding signal is 1.05 fold enrichment (6-mer frequency, TF over GST control).

On to CAAGAT, for which the binding signal is 1.14 fold enrichment (6-mer frequency, TF over GST control).

With GCTCAC, the binding signal is 1.32 fold enrichment (6-mer frequency, TF over GST control).

Consider TTTGTA, for which the binding signal was 1.57 fold enrichment (6-mer frequency, TF over GST control).

For the sequence TTTTGG, the binding signal is 1.38 fold enrichment (6-mer frequency, TF over GST control).

With ATGGAT, the binding signal is 1.21 fold enrichment (6-mer frequency, TF over GST control).

Regarding GAACAA, the binding signal is 1.23 fold enrichment (6-mer frequency, TF over GST control).

Regarding TCACTT, the binding signal was 1.62 fold enrichment (6-mer frequency, TF over GST control).

As for GCCTAA, the binding signal is 1.35 fold enrichment (6-mer frequency, TF over GST control).

Regarding CCTGAT, the binding signal is 1.42 fold enrichment (6-mer frequency, TF over GST control).

Regarding AATACC, the binding signal was 1.15 fold enrichment (6-mer frequency, TF over GST control).

In the case of ATTATA, the binding signal was 1.36 fold enrichment (6-mer frequency, TF over GST control).

For the sequence GATCCT, the binding signal was 1.21 fold enrichment (6-mer frequency, TF over GST control).

For ATCTGC, the binding signal was 1.46 fold enrichment (6-mer frequency, TF over GST control).

In the case of ATACCT, the binding signal is 1.11 fold enrichment (6-mer frequency, TF over GST control).

On to TGTTTC, for which the binding signal was 1.49 fold enrichment (6-mer frequency, TF over GST control).

Consider TATGCT, for which the binding signal is 1.6 fold enrichment (6-mer frequency, TF over GST control).

On to TGGCTT, for which the binding signal is 1.34 fold enrichment (6-mer frequency, TF over GST control).

For CTGATT, the binding signal was 1.5 fold enrichment (6-mer frequency, TF over GST control).

On to ACTCCG, for which the binding signal was 1.35 fold enrichment (6-mer frequency, TF over GST control).

Take GTTGCT: the binding signal is 1.28 fold enrichment (6-mer frequency, TF over GST control).

For the sequence TAATAC, the binding signal was 1.12 fold enrichment (6-mer frequency, TF over GST control).

For the sequence TCTCAG, the binding signal is 1.16 fold enrichment (6-mer frequency, TF over GST control).

Regarding TAAAAT, the binding signal is 1.19 fold enrichment (6-mer frequency, TF over GST control).

Regarding TGCGCT, the binding signal is 1.24 fold enrichment (6-mer frequency, TF over GST control).

For CCACTA, the binding signal was 1.11 fold enrichment (6-mer frequency, TF over GST control).

TTCGCT: the binding signal is 1.08 fold enrichment (6-mer frequency, TF over GST control).

In the case of CCGCAT, the binding signal is 1.53 fold enrichment (6-mer frequency, TF over GST control).

Take ATCTCG: the binding signal was 1.19 fold enrichment (6-mer frequency, TF over GST control).

The target in a further assay is ELF4 (Homo sapiens, UniProt Q99607 1-663). The description is as above. To be noted: protein: recombinant; tags: N-terminal GST; dsDNA, one strand shown. Put shortly: as §1
Chain of ELF4 (Q99607 whole entry): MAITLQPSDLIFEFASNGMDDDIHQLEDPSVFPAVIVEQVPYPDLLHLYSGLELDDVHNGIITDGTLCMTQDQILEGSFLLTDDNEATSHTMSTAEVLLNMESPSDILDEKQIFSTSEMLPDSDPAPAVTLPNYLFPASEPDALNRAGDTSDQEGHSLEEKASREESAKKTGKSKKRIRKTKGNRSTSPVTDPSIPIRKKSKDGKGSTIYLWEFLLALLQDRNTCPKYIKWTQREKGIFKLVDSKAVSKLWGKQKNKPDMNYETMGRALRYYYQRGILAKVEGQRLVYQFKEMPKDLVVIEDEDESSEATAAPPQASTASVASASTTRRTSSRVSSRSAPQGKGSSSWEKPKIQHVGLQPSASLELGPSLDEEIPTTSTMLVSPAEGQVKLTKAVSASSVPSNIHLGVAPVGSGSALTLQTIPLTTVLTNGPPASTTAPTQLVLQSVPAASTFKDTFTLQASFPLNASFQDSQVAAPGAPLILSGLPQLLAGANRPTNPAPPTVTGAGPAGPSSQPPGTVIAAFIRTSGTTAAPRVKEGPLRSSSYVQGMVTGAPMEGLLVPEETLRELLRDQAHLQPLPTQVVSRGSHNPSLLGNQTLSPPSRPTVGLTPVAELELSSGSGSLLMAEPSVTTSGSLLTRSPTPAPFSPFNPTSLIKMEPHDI
As to ACGGAT, the binding signal is 1.19 fold enrichment (6-mer frequency, TF over GST control).

Consider ATCGCC, for which the binding signal was 1.24 fold enrichment (6-mer frequency, TF over GST control).

On to TCTCGG, for which the binding signal was 1.4 fold enrichment (6-mer frequency, TF over GST control).

As for TCTTAT, the binding signal was 1.21 fold enrichment (6-mer frequency, TF over GST control).

As to CTACAT, the binding signal is 1.37 fold enrichment (6-mer frequency, TF over GST control).

As for TAGATG, the binding signal is 1.18 fold enrichment (6-mer frequency, TF over GST control).

As for TCCCCC, the binding signal was 1.53 fold enrichment (6-mer frequency, TF over GST control).

AAAATG: the binding signal is 1.26 fold enrichment (6-mer frequency, TF over GST control).

TCACTG: the binding signal was 1.17 fold enrichment (6-mer frequency, TF over GST control).

Consider GTTCTG, for which the binding signal was 1.14 fold enrichment (6-mer frequency, TF over GST control).

In the case of CCTTTC, the binding signal was 1.68 fold enrichment (6-mer frequency, TF over GST control).

As to CAATTA, the binding signal was 1.14 fold enrichment (6-mer frequency, TF over GST control).

CAAGAT: the binding signal is 1.18 fold enrichment (6-mer frequency, TF over GST control).

Regarding GCTCAC, the binding signal was 1.53 fold enrichment (6-mer frequency, TF over GST control).

Regarding TTTGTA, the binding signal is 1.58 fold enrichment (6-mer frequency, TF over GST control).

Take TTTTGG: the binding signal is 1.41 fold enrichment (6-mer frequency, TF over GST control).

ATGGAT: the binding signal is 1.11 fold enrichment (6-mer frequency, TF over GST control).

GAACAA: the binding signal was 1.2 fold enrichment (6-mer frequency, TF over GST control).

Turning to TCACTT, the binding signal was 1.74 fold enrichment (6-mer frequency, TF over GST control).

For GCCTAA, the binding signal was 1.25 fold enrichment (6-mer frequency, TF over GST control).

Take CCTGAT: the binding signal is 1.59 fold enrichment (6-mer frequency, TF over GST control).

Regarding AATACC, the binding signal was 1.1 fold enrichment (6-mer frequency, TF over GST control).

Turning to ATTATA, the binding signal was 1.24 fold enrichment (6-mer frequency, TF over GST control).

For GATCCT, the binding signal was 1.35 fold enrichment (6-mer frequency, TF over GST control).

For the sequence ATCTGC, the binding signal is 1.44 fold enrichment (6-mer frequency, TF over GST control).

For the sequence ATACCT, the binding signal is 1.1 fold enrichment (6-mer frequency, TF over GST control).

In the case of TGTTTC, the binding signal is 1.73 fold enrichment (6-mer frequency, TF over GST control).

Regarding TATGCT, the binding signal was 1.31 fold enrichment (6-mer frequency, TF over GST control).

Take TGGCTT: the binding signal was 1.28 fold enrichment (6-mer frequency, TF over GST control).

With CTGATT, the binding signal is 1.22 fold enrichment (6-mer frequency, TF over GST control).

Consider ACTCCG, for which the binding signal was 1.58 fold enrichment (6-mer frequency, TF over GST control).

On to GTTGCT, for which the binding signal is 1.27 fold enrichment (6-mer frequency, TF over GST control).

For the sequence TAATAC, the binding signal is 1.14 fold enrichment (6-mer frequency, TF over GST control).

In the case of TCTCAG, the binding signal was 1.36 fold enrichment (6-mer frequency, TF over GST control).

Consider TAAAAT, for which the binding signal was 1.2 fold enrichment (6-mer frequency, TF over GST control).

On to TGCGCT, for which the binding signal is 1.19 fold enrichment (6-mer frequency, TF over GST control).

In the case of CCACTA, the binding signal was 1.11 fold enrichment (6-mer frequency, TF over GST control).

As to TTCGCT, the binding signal was 1.36 fold enrichment (6-mer frequency, TF over GST control).

On to CCGCAT, for which the binding signal is 1.62 fold enrichment (6-mer frequency, TF over GST control).

ATCTCG: the binding signal was 1.32 fold enrichment (6-mer frequency, TF over GST control).
